Compound activity: PubChem BioAssay, National Center for Advancing Translational Sciences (NCATS)
Hits are enriched below; roughly 21% of the tested compounds scored in any of these assays.
Shiga inhibitor = inhibitors of Shiga toxin in Vero cells. AID 2315. Vero cells, Shiga toxin protein synthesis inhibition reporter. actives 9.2% (n = 290,000). inhibition, % at 38.7 µM; in the data active = inhibition mostly above about 28%, no sharp cut-off; inactive = mostly below about 43%; note: 0% is about no effect
Cycloheximide cs = counter-screen hit for Shiga toxin inhibitors, cycloheximide. AID 2314. actives 12% (n = 300,000). cell reporter, cycloheximide protein synthesis inhibition counterscreen. max response, %; in the data active = max response mostly above about 13%, no sharp cut-off; inactive = mostly below about 14%; note: read at 38.3 µM for the half of the compounds with a filed dose; 0% is about no effect
HCV inh = blocks hepatitis C virus. Huh7.5.1 HCVcc-Cre infection, luciferase reporter, 44 h. Potency, µM (doses to about 41.8 µM), inactives show at the highest dose activity change, negative = inhibition, actives largely listed as inhibitors. actives 3.4% (n = 340,000). AID 651820; note: potency is the fitted concentration of half-maximal effect; % is set by controls: 0 for no effect and ±100 for the full control effect
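Compounds are dispensed onto cells plated 4 h earlier at 1,000 per well, with HCVcc-Cre virus (about 0.5 moi) added next. Following 44 h of culture, luminescent signal is measured for 15 sec after 15 min with substrate at room temperature.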
Pf growth 48h = inhibits P. falciparum growth in the first generation, 48 h | actives 5.9% (n = 310,000) | P. falciparum luciferase growth in erythrocytes, 48 h | Potency, µM (highest dose often 28.7 µM), without a hit: at the top dose activity change, negative = inhibition, usual class: inhibitors; note: potency is the fitted concentration of half-maximal effect; % is set by controls: 0 for no effect and ±100 for the full control effect
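Growth was read as firefly luciferase luminescence after a 48 h, 37 C, 5% CO2 exposure of compounds to reporter-bearing P. falciparum cultures (0.1% parasitemia, 2% hematocrit final) in Albumax-supplemented RPMI 1640.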
Pf growth 96h = P. falciparum growth inhibition at 96 hour, primary screen for plastid delayed-death inhibitors. AID 504834. Potency, µM (top dose mostly 28.7 µM), for the others: at the top dose activity change, negative = inhibition, usual class: inhibitors. P. falciparum luciferase reporter growth, 96 h. actives 6.9% (n = 320,000); note: potency is the fitted concentration of half-maximal effect; % is set by controls: 0 for no effect and ±100 for the full control effect
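Infected RBCs, 2% Hct / 0.05% parasitemia final; luciferase-reporter P. falciparum; cpd 96 h, 37 C, 5% CO2; luciferase detection reagent; luminescence.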
AMA1-RON2 inh = inhibitors of Plasmodium falciparum AMA1-RON2 interaction; Potency, µM (top dose mostly 58.2 µM), inactives show at the top dose activity change, negative = inhibition, most hits filed as inhibitors; actives 0.2% (n = 360,000); AlphaScreen AMA1-biotinylated RON2 peptide binding; AID 720542;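 note: potency is the fitted concentration of half-maximal effect; 0% = vehicle wells and -100% = peptide control; nearly all actives have a fitted effect of over 45% in size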
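AMA1 (3D7) with his tag at 25 nM final met compounds first, then biotinylated RON2 peptide at 25 nM; detection used donor plus acceptor beads, 10 µg/mL apiece, read by AlphaScreen after 30 min at room temperature.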
Starred values were filed as active, the others as inactive; ? = inconclusive; . = no result shown; [ ] = remark or other dose. Unless noted, calls come from the whole dose curve; as a rule, active = well fitted curve in the direction sought with a large enough effect; inconclusive = small, poorly fitted or top-dose-only effect, or another doubt; inactive = no such curve, though single readings can be large; an effect the other way counts as inactive or inconclusive.

SMILES	Shiga inhibitor	Cycloheximide cs	HCV inh	Pf growth 48h	Pf growth 96h	AMA1-RON2 inh
Cc1cc(C(F)(F)F)nn1CC(=O)NCc1ccccc1	-15	-7	-3%	.	7.4µM*	5%
COc1ccc2c(c1)CC/C(=C\Nc1ccc3c(c1)OCO3)C2=O	38	77*	7.1µM*	4%	.	-4%
Cc1cccc2sc(NNC(=O)C3=COCCO3)nc12	54	15	6%	57%	45%	49%
COc1ccc(OCCN2CCC(C(=O)NC(C)c3cccc4ccccc34)CC2)cc1 (stereo not given)	.	.	.	.	.	0%
CC1(Cc2ccccc2Cl)C(=O)Nc2c(Cl)ccc(Cl)c21 (stereo not given)	.	.	.	.	.	-8%
OC(c1cc(Cl)cc(Cl)c1)c1ncc(-c2cccc(F)c2)[nH]1 (stereo not given)	.	.	.	.	.	11%
O=C(CSc1ncnc2ccccc12)Nc1cc(S(=O)(=O)N2CCCCC2)ccc1Cl	29	8	10µM*	?	?	-16%
COc1cc(CNc2ccc(S(N)(=O)=O)cc2)ccc1OCC(=O)NC1CCCCC1	-9	-2	-24%	-24%	1%	4%
CC1CCc2sc(C(=O)NC3CCCCC3)cc2C1 (stereo not given)	.	.	-15%	-18%	19%	-5%
CCc1ccc(NC(=O)c2cc(-c3ccc(F)cc3)on2)cc1	31	3	2%	21%	-6%	-1%
CCNC(=O)COc1ccc(/C=C2\COc3ccccc3C2=O)cc1OC	-4	2	?	?	-22%	-29%
CCCCN1C(=O)C(C#N)CC2=C1CC(C)(C)CC2=O (stereo not given)	.	.	-10%	.	.	-7%
CCCCN(CC)C(=O)c1cc2cc3ccc(Cl)cc3nc2o1	64*	33*	?	?	-18%	0%
O=C(CN1C(=O)S/C(=C\C=C\c2ccccc2)C1=O)N1CCCCC1	-2	-3	-9%	-3%	0%	4%
CCOC(=O)N1CCN(C(=O)CNC(=O)c2nn(-c3ccc(OC)c(OC)c3)c(=O)c3ccccc23)CC1	-11	-5	17%	?	?	-2%
Cc1ccsc1C(=O)Nc1cc(Cl)ccc1-n1cncn1	.	.	7.1µM*	.	.	11%
CCOC(=O)c1csc(NC(=O)c2ccccc2)n1	129*	49*	?	.	167%	-4%
CC(=O)N/C(=C\c1ccccc1)C(=O)OC/C=C/c1ccccc1	-25	-3	-5%	7%	21%	5%
CCOC(=O)c1c(S(=O)(=O)NCC(=O)Nc2cccc(C)c2)c(C)n(C)c1C	-10	-5	10%	-25%	4.1µM*	0%
O=C(NC1CCN(Cc2ccccc2)CC1)c1ccccc1	-5	-6	-1%	13%[0.00184 µM]	-5%	1%
Cc1nn(-c2ccccc2)c2sc(C(=O)NNC(=O)COc3cccc4ccccc34)cc12	-6	-3	?	34%	?	54%
CC1(C)CC(N2CCN(Cc3ccccc3)CC2)=CC(=[N+]2CCCCC2)C1	-3	0	?	0.83µM*	0.52µM*	-26%
COc1ccc(NN=Nc2nc3c([nH]2)c(=O)n(C)c(=O)n3C)cc1	84*	40*	?	42%	67%	15%
CCOC(=O)CCCNC(=O)CSc1nnc(-c2ccccc2)c(-c2ccccc2)n1	-12	-1	-23%	-1%	?	4%
Cc1ccc(/C=C2\SC(=S)N(CCCC(=O)N3CCOCC3)C2=O)cc1	3	7	2%	13µM*	-21%	-10%
Nc1ccc2c(c1)oc1ccccc12	50*	27*	2%	42%	47%	-11%
